Screening results (PubChem)
BioA inh: blocks M. tuberculosis BioA enzyme activity. inhibition, % at 9.99 µM. 360,000 compounds, 0.096% hits. purified M. tuberculosis BioA enzyme, plate reader. AID 602481; in the data active = inhibition above about 40%
TcdB inh: TcdB glycohydrolase inhibition. AID 652162. TcdB glycohydrolase enzymatic assay, plate reader. P18177. 350,000 compounds, 0.24% hits. inhibition, % at 9.99 µM; in the data active = inhibition above about 10%
Target sequence (P18177 whole entry, looked up): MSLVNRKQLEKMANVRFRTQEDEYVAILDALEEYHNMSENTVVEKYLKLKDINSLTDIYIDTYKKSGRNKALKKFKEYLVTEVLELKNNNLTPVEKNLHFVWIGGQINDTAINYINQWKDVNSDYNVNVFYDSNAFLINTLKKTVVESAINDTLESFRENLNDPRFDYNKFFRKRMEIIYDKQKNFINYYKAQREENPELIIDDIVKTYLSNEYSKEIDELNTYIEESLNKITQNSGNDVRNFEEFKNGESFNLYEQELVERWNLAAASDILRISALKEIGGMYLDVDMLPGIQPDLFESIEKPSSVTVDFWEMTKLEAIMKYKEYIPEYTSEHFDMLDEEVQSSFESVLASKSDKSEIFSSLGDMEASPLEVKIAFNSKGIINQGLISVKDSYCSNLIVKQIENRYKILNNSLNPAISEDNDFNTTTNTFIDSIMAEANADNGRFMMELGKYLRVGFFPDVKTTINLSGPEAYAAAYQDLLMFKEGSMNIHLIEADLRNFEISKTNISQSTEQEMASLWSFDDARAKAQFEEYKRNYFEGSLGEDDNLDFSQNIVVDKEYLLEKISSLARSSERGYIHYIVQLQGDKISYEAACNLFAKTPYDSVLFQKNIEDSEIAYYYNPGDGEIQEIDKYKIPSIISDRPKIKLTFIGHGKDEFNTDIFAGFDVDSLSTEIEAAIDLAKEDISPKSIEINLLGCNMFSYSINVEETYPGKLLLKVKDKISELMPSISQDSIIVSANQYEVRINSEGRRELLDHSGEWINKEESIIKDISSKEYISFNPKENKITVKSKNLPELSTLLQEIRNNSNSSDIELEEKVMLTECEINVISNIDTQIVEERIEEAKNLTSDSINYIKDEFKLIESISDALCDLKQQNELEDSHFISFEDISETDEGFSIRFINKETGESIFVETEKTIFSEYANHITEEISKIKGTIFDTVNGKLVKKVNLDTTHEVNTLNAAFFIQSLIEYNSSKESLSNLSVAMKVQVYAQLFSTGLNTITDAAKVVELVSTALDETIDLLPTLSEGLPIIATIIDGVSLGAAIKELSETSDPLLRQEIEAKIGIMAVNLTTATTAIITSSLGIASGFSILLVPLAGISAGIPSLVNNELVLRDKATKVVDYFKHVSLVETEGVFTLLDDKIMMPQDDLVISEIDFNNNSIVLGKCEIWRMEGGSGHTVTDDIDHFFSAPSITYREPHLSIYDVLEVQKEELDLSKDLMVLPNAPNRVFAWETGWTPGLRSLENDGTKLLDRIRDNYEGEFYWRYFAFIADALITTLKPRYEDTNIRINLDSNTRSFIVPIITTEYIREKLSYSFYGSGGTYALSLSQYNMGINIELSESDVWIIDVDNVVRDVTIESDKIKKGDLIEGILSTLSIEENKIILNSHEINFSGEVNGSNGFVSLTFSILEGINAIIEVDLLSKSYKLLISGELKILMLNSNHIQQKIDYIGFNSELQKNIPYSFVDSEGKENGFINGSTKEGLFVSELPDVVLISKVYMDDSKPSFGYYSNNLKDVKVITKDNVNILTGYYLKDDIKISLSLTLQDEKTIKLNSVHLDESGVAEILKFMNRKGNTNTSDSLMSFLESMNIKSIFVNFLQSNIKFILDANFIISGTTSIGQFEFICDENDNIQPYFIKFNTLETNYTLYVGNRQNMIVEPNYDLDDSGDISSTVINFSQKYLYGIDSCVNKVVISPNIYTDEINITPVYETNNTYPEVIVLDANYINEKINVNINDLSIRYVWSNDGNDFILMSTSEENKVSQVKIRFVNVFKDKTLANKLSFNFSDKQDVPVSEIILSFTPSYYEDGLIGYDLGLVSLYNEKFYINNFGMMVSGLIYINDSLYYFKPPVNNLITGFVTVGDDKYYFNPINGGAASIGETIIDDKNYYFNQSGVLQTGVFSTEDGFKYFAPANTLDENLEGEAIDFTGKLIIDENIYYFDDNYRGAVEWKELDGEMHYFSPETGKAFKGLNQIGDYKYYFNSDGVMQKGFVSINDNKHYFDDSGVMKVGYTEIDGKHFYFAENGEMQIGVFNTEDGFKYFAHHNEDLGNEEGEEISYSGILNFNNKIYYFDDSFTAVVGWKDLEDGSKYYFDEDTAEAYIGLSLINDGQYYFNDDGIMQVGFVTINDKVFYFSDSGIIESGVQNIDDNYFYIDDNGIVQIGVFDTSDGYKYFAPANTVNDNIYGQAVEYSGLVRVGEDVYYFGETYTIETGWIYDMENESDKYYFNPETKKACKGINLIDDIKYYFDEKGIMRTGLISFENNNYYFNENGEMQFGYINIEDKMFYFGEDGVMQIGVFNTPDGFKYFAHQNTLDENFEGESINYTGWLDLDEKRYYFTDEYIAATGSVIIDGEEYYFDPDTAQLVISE
Vc quorum ag: inducers of Vibrio cholerae quorum light production without autoinducers; V. cholerae BH1578 lux reporter, luminescence, 6 h; activation, % at 18.7 µM; 350,000 compounds, 0.16% hits; AID 588436; in the data active = activation mostly above about 9.7%, no sharp cut-off
DUSP3 inh: blocks human VHR1 dual specificity phosphatase | P51452 | 290,000 compounds, 0.52% hits | inhibition, % at 13.3 µM | recombinant VHR phosphatase, pNPP absorbance; in the data active = inhibition above about 50%
Y pestis TopoI: inhibitors of Yersinia pestis topoisomerase I; activity, % at 10 µM; 360,000 compounds, 0.064% hits; Y. pestis Topo-I cleavage product accumulation, plate reader; AID 504884; in the data active = activity above about 50%, passing the limit was not always enough
Hits are given with their value; n = inactive; x = not tested or not shown. In the library only some 0.73% were active in any assay of this set; here they are far more common.

SMILES | BioA inh | TcdB inh | Vc quorum ag | DUSP3 inh | Y pestis TopoI
COc1ccc(-c2ccc3c(c2)O[C@@H](CN(C)C)[C@H](C)CN([C@@H](C)CO)S3(=O)=O)cc1 | n | n | x | x | x
Cc1cc(Cl)ccc1OC(C)C(=O)Nc1ccccc1N1CCOCC1 (stereo not drawn) | n | x | n | n | 63
CO[C@@H](CN(C)S(=O)(=O)c1ccccc1)[C@H](C)CN(Cc1ccccc1Cl)[C@@H](C)CO | n | n | x | x | x
Cc1c(O)ccc(NC(=O)/C=C/c2ccccc2)c1C | x | 17 | n | n | n
O=C(Nc1cccc(F)c1)N1[C@@H]2CNC[C@H]1C2c1ccc(-c2cccnc2)cc1 (stereo partly drawn) | x | n | x | x | x
O=C(CSc1ccccc1)Nc1cc(S(=O)(=O)N2CCOCC2)ccc1N1CCOCC1 | x | 12 | n | n | n
O=S(=O)(NCC[C@@H]1CC[C@H](NS(=O)(=O)c2cccc(Cl)c2)[C@@H](CO)O1)c1cccc(F)c1 | n | n | x | x | x
Cc1ccc(NC(=O)N2CCCC2C(=O)NCc2ccc3c(c2)OCO3)cc1 (stereo not drawn) | n | n | n | n | n
CCCN(C)C[C@@H]1OCc2cnnn2CCCC(=O)N([C@@H](C)CO)C[C@H]1C | n | n | x | x | x
COc1ccc(CNC(=O)C[C@@H]2C[C@@H]3c4cc(NC(=O)NC5CCCC5)ccc4O[C@@H]3[C@H](CO)O2)cc1 | n | n | x | x | x
CCCCNC(=S)N(CCCO)Cc1cc2cc3c(cc2[nH]c1=O)OCCO3 | n | n | n | 51 | n
Cc1c(C(=O)OCC(=O)N(CC(C)C)c2c(N)n(Cc3ccccc3)c(=O)[nH]c2=O)oc2ccccc12 | n | n | n | x | 82
COc1ccccc1/C=C/CN1CCC(Oc2ccc(C(=O)N3CCCC3)cc2)CC1 | n | n | n | 53 | n
COCCNc1cc(N)c([N+](=O)[O-])cc1[N+](=O)[O-] | x | 11 | n | n | n
Clc1cccc(Nc2ncnc3c2cnn3-c2ccccc2)c1 | n | n | n | n | n
CC(C)(C)Nc1nc(N2CCCC2)nc(N2CCCC2)n1 | n | x | 17 | n | n
O=C(Nc1ccc(F)cc1)Nc1ccccc1F | n | n | n | 56 | n
COCC(=O)Nc1ccc2c(c1)OC[C@@H](C)N(Cc1cc(-c3ccccc3)on1)C[C@@H](C)[C@H](OC)CN(C)C2=O | n | n | x | x | x
COc1cccc(OCC(=O)Nc2cc(NC(=O)COc3cccc(OC)c3)cc(C(=O)O)c2)c1 | n | n | 41.9 | n | n
CN(C)C(=O)Cn1cc(S(=O)(=O)Cc2ccccc2)c2ccccc21 | n | n | n | 59 | n
C[C@H](CO)N1C[C@H](C)[C@H](CN(C)Cc2ccncc2)Oc2ccc(NC(=O)c3ccncc3)cc2C1=O | n | n | x | x | x
COc1ccc(CNCCc2ccc3c(c2)OCO3)cc1Br | n | 11 | n | n | n
Cc1nc2nc(SCC(=O)NCCN3CCOCC3)nn2c(C)c1Cc1ccccc1 | x | x | n | n | n
CCOC(=O)N1CCN(Cc2c(F)cccc2Cl)CC1 | n | x | n | 51 | n
CC(=O)c1cccc(NC(=O)N2CCCC2C(=O)Nc2ccc3c(c2)OCO3)c1 (stereo not drawn) | x | n | n | 57 | n
SMILES | BioA inh | TcdB inh | Vc quorum ag | DUSP3 inh | Y pestis TopoI
S=c1[nH]nc(-c2cc(-c3ccccc3)n[nH]2)n1/N=C/c1ccc(Cl)cc1 | n | n | n | n | n
CCCCCC(=O)Nc1nc(C)c(-c2csc(Nc3cc(OC)ccc3OC)n2)s1 | n | n | n | 51 | n
CN(C)c1ccc(NC(=O)C2CCCN(S(=O)(=O)c3ccccc3)C2)cc1 (stereo not drawn) | x | n | n | 56 | n
COc1ccc2c3c(n(C)c2c1)[C@@H](CO)N(CC1CC1)CC31CN(S(=O)(=O)c2cccs2)C1 | x | n | x | x | x
Cc1cc(C)cc(N(C(=O)c2csnn2)C(C(=O)NC2CCCCC2)c2cccnc2)c1 (stereo not drawn) | n | n | n | 53 | n
[O-]/C(=C(\C(=S)Nc1ccc(SC(F)F)cc1)[n+]1cccc(CO)c1)c1ccc(Cl)s1 | x | n | n | n | 60.7
Cc1ccc(S(=O)(=O)Nc2ccc3c(c2)C(=O)N([C@H](C)CO)C[C@@H](C)[C@H](CN(C)S(C)(=O)=O)O3)cc1 | n | n | x | x | x
C[C@H](CO)N1C[C@H](C)[C@@H](CN(C)C(=O)Nc2cccc3ccccc23)Oc2ccc(NC(=O)CCN3CCOCC3)cc2CC1=O | x | n | x | x | x
COc1ccc(-c2nc(CN3CCC(C(=O)N4CCOCC4)CC3)c(C)o2)cc1OC | n | n | n | n | n
COc1ccc(-n2c(C)cc(C)c(C(C)=O)c2=S)cc1 | n | n | n | n | n
CN(C)CC(=O)N1[C@@H]2c3ccc(C4=CCCC4)c(=O)n3C[C@H]1[C@H](CO)[C@H]2C(=O)NCC1CC1 | n | n | x | x | x
Cc1ccc(S(=O)(=O)N[C@@H]2CC[C@@H](CC(=O)NCCc3ccncc3)O[C@H]2CO)cc1 | n | n | x | x | x
COc1ccc(S(=O)(=O)Nc2ccc3c(c2)CC(=O)N([C@H](C)CO)C[C@@H](C)[C@@H](CN(C)Cc2ccc(C(=O)O)cc2)O3)cc1 | n | n | x | x | x
COc1ccc(NC(=O)N(C)C[C@H]2Oc3c(NC(=O)c4cnccn4)cccc3C(=O)N([C@H](C)CO)C[C@@H]2C)cc1 | n | n | x | x | x
O=c1[nH]c(=O)n(C2CCCCCC2)c(O)c1C=NC1CCN(Cc2ccccc2)CC1 | n | x | 38 | n | n
C[C@H]1CCCCO[C@H](CN(C)S(=O)(=O)c2ccccc2)[C@@H](C)CN([C@@H](C)CO)C(=O)c2cc(NC(=O)Nc3ccc(C(F)(F)F)cc3)ccc2O1 | n | n | x | x | x
CCc1sc(N(C(=O)Cc2ccccc2)c2ccccc2)nc1-c1ccccc1 | n | x | n | n | n
Cc1nc2ccccc2n1C1CC(=O)N(N(C)C)C1=O (stereo not drawn) | x | n | n | 56 | n
O=C(N/N=C/c1c(O)ccc2ccccc12)c1ccc(Br)o1 | n | n | n | 57 | n
C[C@@H]1CN([C@@H](C)CO)C(=O)c2c(c3ccccc3n2C)-c2ccccc2CO[C@@H]1CN(C)C | n | 20 | x | x | x
O=C(NCC(=O)N(c1ccccc1)C(C(=O)NC1CCCC1)c1cccnc1)c1cccs1 (stereo not drawn) | n | x | n | 53 | n
O=C(O)c1cn(-c2ccccc2)nc1-c1ccncc1 | n | x | n | n | n
COc1ccccc1-n1c(C)cc(SC)c(C(C)=O)c1=S | n | x | n | 51.6 | n
C[C@@H]1CN([C@@H](C)CO)C(=O)c2cccc(NC(=O)C3CCCCC3)c2O[C@H]1CN(C)S(=O)(=O)c1ccc(F)cc1 | n | n | x | x | x
Cc1oc(-c2ccccc2F)nc1CS(=O)(=O)CC(=O)NCCN1CCCC1 | n | n | n | 53 | n
O=C(Cn1cc(COc2ccc(Cl)c(Cl)c2)nn1)NS(=O)(=O)c1ccccc1OC(F)(F)F | n | 11.0 | n | x | n
O=C(NCC1CCCCC1)[C@@H]1[C@@H](CO)[C@@H]2Cn3c(ccc(-c4cccnc4)c3=O)[C@H]1N2 | x | n | x | x | x
CCC(=O)OCC(=O)Nc1cc(C)c(C)cc1[N+](=O)[O-] | n | n | n | 50.8 | n
C[C@H]1CN([C@@H](C)CO)C(=O)c2c(c3ccccc3n2C)-c2ccccc2CO[C@H]1CN(C)S(C)(=O)=O | n | n | x | x | x
O=C(CN1C(=O)COc2ccc(Cl)cc21)NCC1CCCO1 (stereo not drawn) | n | n | n | 54 | n
